Our source for the viability rescue values is PubChem BioAssay AID1377 (University of Pittsburgh Molecular Library Screening Center, 2008).

Hit rate of the full screen: of about 220,000 compounds, about 830 (0.38%) were called active. The sample as a whole holds a higher share of actives than the screen did. Values without a mark were called inactive.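 Rule for the calls: active = activation, scaled between plate controls, above about 75% (limit read from the data); inactive = activation under that limit.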

A short description of this assay: inhibitors of zVAD-triggered necroptosis, primary screen, L929 cells (AID 1377).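 Note: 0% = zVAD with DMSO and 100% = DMSO alone without zVAD.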 To be noted: ATP luminescence, 24 h, at 10 µM, with zVAD 60 µM, hits give high values.
Turning to `COC(=O)C(c1ccccc1)N1CCCCCC1` (stereo not given), the viability rescue was 0.41%.
The same measure for `COC(=O)N1C(c2ccccc2)C1c1ccccc1` (stereo not given): 83.8% (active); for `CN1CCN(/N=C/c2c[nH]c3ccccc23)CC1`: -0.46%; for `CC1C2Cn3c(nc4ccccc43)C1N(C)O2` (stereo not given): 0.4%.
Turning to `CCCC[N+]1(C)C2CC(OC(=O)C(CO)c3ccccc3)CC1C1OC12` (stereo not given), the viability rescue is -0.33%.
